High-throughput results: PubChem, The Scripps Research Institute Molecular Screening Center
TbREL1 inh – TbREL1 inhibition, primary screen | P86926 | TbREL1 RNA ligation, FRET fluorescence | inhibition, % at 9.66 µM | 89,000 compounds, 0.49% hits;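 active means inhibition above the mean inhibition across all screened compounds plus 3 SD, cut at about 11% in these data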;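 further: 0% = plate median of test wells and 100% = NSC42067 control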
Target sequence (P86926 whole entry, looked up): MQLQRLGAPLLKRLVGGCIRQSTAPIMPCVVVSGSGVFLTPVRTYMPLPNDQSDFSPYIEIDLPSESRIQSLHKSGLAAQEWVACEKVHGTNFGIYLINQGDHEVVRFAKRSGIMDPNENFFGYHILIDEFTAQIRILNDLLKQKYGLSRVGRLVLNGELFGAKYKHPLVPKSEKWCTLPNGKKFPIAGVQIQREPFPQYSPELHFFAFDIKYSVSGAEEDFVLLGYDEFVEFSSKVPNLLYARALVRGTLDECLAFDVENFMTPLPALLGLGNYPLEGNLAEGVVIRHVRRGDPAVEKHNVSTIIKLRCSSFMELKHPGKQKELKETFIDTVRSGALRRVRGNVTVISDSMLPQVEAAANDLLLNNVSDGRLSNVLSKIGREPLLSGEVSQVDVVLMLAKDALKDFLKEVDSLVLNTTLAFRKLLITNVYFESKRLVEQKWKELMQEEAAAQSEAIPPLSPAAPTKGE
TbREL1 confirm – TbREL1 inhibition, confirmation; shares compounds with TbREL1 inh; inhibition, % at 9.66 µM; TbREL1 RNA ligation, FRET fluorescence; 390 compounds, 37% hits; AID 1117282;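 active means mean inhibition across replicates above a set limit taken from the earlier primary screen, cut at about 11% in these data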;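 further: 0% = REL1 with substrate and DMSO and 100% = REL1 plus control inhibitor NSC42067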
* marks the source's active call; other numbers are inactive results. The entries come from a sample that favours hits as a whole.

SMILES	TbREL1 inh	others
CC1(c2nnnn2Cc2ccccc2)CCSCC(=O)N1Cc1cccs1 (stereo not drawn)	3
C[C@@H]1CN([C@H](C)CO)C(=O)c2cc(NC(=O)Nc3ccccc3)ccc2O[C@@H](C)CCCCO[C@H]1CN(C)S(=O)(=O)c1ccc(F)cc1	-3
CC1(C)CC(NC(=O)Nc2ccc([N+](=O)[O-])cc2)CC(C)(C)N1	0
CCCCCCCCN1C(=O)[C@@H](CC(=O)NCC2CCCCC2)C[C@@]2(C(=O)OC)C1=C[C@H](COCc1ccccc1)O[C@@H]2C	9
COc1ccccc1C(=O)NCC(=O)NNC(=O)c1cccs1	1
COC(CNC(=O)[C@H](Cc1ccccc1)NC1(C(=O)NC2CCCCC2)CCCC1)OC	-2
C/C(=N\Nc1ccc(Cl)c(C(=O)O)c1)c1cccc([N+](=O)[O-])c1	2
CCC(C)NS(=O)(=O)c1ccc(F)c(C(=O)Nc2c(F)cc(F)cc2Br)c1 (stereo not drawn)	19*	TbREL1 confirm=2
C#CCOCCOCCOCCNc1nc(N2CCN(C(=O)[C@H](CCCCN)n3cc([C@@H](N)C(C)CC)nn3)CC2)nc(N2CCN(C(=O)[C@H](CCCCN)n3cc([C@@H](N)C(C)CC)nn3)CC2)n1 (stereo partly drawn)	16*	TbREL1 confirm=17*
O=C(CSc1nnc(-c2ccco2)c(-c2ccco2)n1)c1ccccc1	12*	TbREL1 confirm=13*
Cc1nnc(N=c2ssnc2Cl)o1	13*	TbREL1 confirm=20*
CC(C)C[C@H](NC(=O)c1[nH]cnc1C(=O)N[C@@H](Cc1ccccc1)C(=O)OCc1ccccc1)C(=O)OCc1ccccc1	0
CCc1ccccc1-c1cc(C(C)=O)c2n(c1=O)CCC2	2
O=C(c1ccc2c3c(cccc13)CC2)C1CCCN(Cc2ccncc2)C1 (stereo not drawn)	6
COC(=O)[C@@H](N[C@H](/C=C/c1ccccc1)[C@@H](O)Cc1ccccc1)c1ccccc1	-5
CCOC(=O)[C@@]12CCC3=C1N(CCC3)C(=O)[C@H](CC(=O)NCc1cccc(C(F)(F)F)c1)C2	-1
O=C(c1cc2cc([N+](=O)[O-])ccc2s1)N1CCCCC1	12*	TbREL1 confirm=1
COC(=O)C1=C(C)N(Cc2ccccc2C(F)(F)F)C(=NCc2ccccc2)NC1CCc1ccccc1 (stereo not drawn)	21*	TbREL1 confirm=20*
CCOc1cccc(-c2nnc3n2N=C(c2ccc(OC)cc2)CS3)c1	-4
CC(C)N(C(=O)CSc1ncnc2sc(-c3ccccc3)cc12)C(C)C	-3
CCCNC(=O)c1ccc2nc(-c3ccccc3)c(-c3ccccc3)nc2c1	-1
Cc1nc(N2CCN(C(=O)C3CC3)CC2)c2c3c(sc2n1)CC(C)CC3 (stereo not drawn)	2
O=C(/C=C/c1ccc(-c2ccccc2)cc1)NC1=NCCS1	-2
COC(=O)C1=C(C)N(C)C(=NCc2ccccc2C(F)(F)F)NC1c1ccc(Cl)cc1 (stereo not drawn)	13*	TbREL1 confirm=7
COc1ccccc1CNC(=O)COC(=O)CC1CC2CCC1C2 (stereo not drawn)	5
SMILES	TbREL1 inh	others
C=CCn1c(CCNC(=O)c2ccccc2F)nnc1SCC(=O)Nc1nc(C)cs1	-1
Cc1ccc(-n2c(Cc3cccs3)nnc2SCC(=O)Nc2ccc(OCc3ccccc3)cc2)cc1	2
Nc1nc2ccc(Cl)cc2cc1C(=O)NCc1ccccc1Br	0
CSCCC(NC(=O)COc1ccccc1)C(=O)OCC(=O)c1ccccc1 (stereo not drawn)	-3
CCN1C(=NCc2cc(OC)c(OC)c(OC)c2)N[C@@H](c2cccc(C(F)(F)F)c2)C(C(=O)OC)=C1C	0
CN(C)CCCn1c(SCC(=O)Nc2nccs2)nnc1-c1ccncc1	1
COC(=O)[C@]12C[C@H](CC(=O)NCc3ccc(OC)c(OC)c3)C(=O)N(CCc3ccc(OC)c(OC)c3)C1=C[C@H](COCc1ccccc1)O[C@@H]2C	-4
O=C(NC1CCCCN(Cc2ccc(Cl)cc2)C1=O)c1ccccc1 (stereo not drawn)	4
COc1cccc(N(C)C(=O)[C@@H](C2CC2)[C@@H](O)c2ccc3ccccc3c2)c1	5
CCN1C(=O)N[C@@H](c2cccc(C(F)(F)F)c2)C(C(=O)OC)=C1C	1
COc1ccc(CNCCC(c2ccccc2)c2ccc(OC(C)C)cc2)cc1OC (stereo not drawn)	10
Cc1nc(C)n(CC(O)COc2ccc3ccccc3c2)n1 (stereo not drawn)	-3
